# Laboratory results reported in PubChem BioAssay.
# Active and inactive are the calls of the source.
# What was measured:
# [1] = binders of probe aFSTL3 on microarray, primary screen, stem cell growth factor project, biochemical, small-molecule microarray, fluorescence 635/667 (AID 1064); conditions: higher = more signal;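 note: measures binding of the biotinylated anti-FSTL3 antibody to printed compounds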
# [2] = binders from COS7 lysate, DM2A8 probe, primary screen, torsin A project, cell lysate, small-molecule microarray, fluorescence 635/667 (AID 1065); conditions: higher = more signal, COS7 lysate expressing mutant human TOR1A
# [3] = binders of probe aFGF2 on microarray, primary screen, stem cell growth factor project, biochemical, small-molecule microarray, fluorescence 635/667 (AID 1067); conditions: higher = more signal;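 note: measures binding of biotinylated aFGF2 protein to printed compounds on slides; z-score merges feature fluorescence and signal-to-noise across triplicate slides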
# [4] = binders of probe aFGF10 on microarray, primary screen, stem cell growth factor project, biochemical, small-molecule microarray, fluorescence 635/667 (AID 1071); conditions: higher = more signal;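 note: score merges 667 nm spot intensity and signal to noise from triplicate slides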
# [5] = target: Neurogenic locus notch homolog protein 2 (Homo sapiens) (UniProt Q04721); assay: Notch2 binders on small-molecule microarrays, primary screen, biochemical, small-molecule microarray, 635 nm fluorescence, stem cell growth factors (AID 1073); conditions: Notch2 binding, higher = more signal
# [6] = target: Pro-neuregulin-1, membrane-bound isoform (Homo sapiens) (UniProt Q02297); assay: NRG1 binders on small-molecule microarrays, primary screen, psychiatric disease protein project, biochemical, small-molecule microarray, fluorescence 635/667 (AID 1075); conditions: NRG1 binding, 635 nm fluorescence, higher = more signal;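 note: score combines 667 nm spot fluorescence with signal to noise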
# [7] = tested on: Neuregulin-1 EGF-like domain; assay: binders of neuregulin-1 EGF-like domain, primary screen, biochemical, small-molecule microarray, 635 nm fluorescence (AID 1081); conditions: small-molecule microarray binding, higher = more signal;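 note: binding of the protein to compounds printed on small-molecule microarray slides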
# [8] = FRG1 promoter luciferase signal modulators, primary screen, FRG1 inhibition for FSHD, cell-based, C2C12 myotubes, firefly/Renilla luciferase, luminescence (AID 1084); conditions: higher = more signal, called active from +8 up or from −8 down
# [9] = binders of probe aFST on microarray, primary screen, stem cell growth factor project, biochemical, small-molecule microarray, fluorescence 635/667 (AID 1086); conditions: higher = more signal;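 note: score merges 667 nm fluorescence with signal-to-noise of each printed compound spot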
# [10] = binders of probe aHhip on microarray, primary screen, stem cell growth factor project, biochemical, small-molecule microarray, fluorescence 635/667 (AID 1087); conditions: higher = more signal;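 note: score merges spot fluorescence at 667nm with spot signal to noise ratio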
# Neurogenic locus notch homolog protein 2 (Homo sapiens), sequence (Q04721 whole entry, looked up, canonical isoform): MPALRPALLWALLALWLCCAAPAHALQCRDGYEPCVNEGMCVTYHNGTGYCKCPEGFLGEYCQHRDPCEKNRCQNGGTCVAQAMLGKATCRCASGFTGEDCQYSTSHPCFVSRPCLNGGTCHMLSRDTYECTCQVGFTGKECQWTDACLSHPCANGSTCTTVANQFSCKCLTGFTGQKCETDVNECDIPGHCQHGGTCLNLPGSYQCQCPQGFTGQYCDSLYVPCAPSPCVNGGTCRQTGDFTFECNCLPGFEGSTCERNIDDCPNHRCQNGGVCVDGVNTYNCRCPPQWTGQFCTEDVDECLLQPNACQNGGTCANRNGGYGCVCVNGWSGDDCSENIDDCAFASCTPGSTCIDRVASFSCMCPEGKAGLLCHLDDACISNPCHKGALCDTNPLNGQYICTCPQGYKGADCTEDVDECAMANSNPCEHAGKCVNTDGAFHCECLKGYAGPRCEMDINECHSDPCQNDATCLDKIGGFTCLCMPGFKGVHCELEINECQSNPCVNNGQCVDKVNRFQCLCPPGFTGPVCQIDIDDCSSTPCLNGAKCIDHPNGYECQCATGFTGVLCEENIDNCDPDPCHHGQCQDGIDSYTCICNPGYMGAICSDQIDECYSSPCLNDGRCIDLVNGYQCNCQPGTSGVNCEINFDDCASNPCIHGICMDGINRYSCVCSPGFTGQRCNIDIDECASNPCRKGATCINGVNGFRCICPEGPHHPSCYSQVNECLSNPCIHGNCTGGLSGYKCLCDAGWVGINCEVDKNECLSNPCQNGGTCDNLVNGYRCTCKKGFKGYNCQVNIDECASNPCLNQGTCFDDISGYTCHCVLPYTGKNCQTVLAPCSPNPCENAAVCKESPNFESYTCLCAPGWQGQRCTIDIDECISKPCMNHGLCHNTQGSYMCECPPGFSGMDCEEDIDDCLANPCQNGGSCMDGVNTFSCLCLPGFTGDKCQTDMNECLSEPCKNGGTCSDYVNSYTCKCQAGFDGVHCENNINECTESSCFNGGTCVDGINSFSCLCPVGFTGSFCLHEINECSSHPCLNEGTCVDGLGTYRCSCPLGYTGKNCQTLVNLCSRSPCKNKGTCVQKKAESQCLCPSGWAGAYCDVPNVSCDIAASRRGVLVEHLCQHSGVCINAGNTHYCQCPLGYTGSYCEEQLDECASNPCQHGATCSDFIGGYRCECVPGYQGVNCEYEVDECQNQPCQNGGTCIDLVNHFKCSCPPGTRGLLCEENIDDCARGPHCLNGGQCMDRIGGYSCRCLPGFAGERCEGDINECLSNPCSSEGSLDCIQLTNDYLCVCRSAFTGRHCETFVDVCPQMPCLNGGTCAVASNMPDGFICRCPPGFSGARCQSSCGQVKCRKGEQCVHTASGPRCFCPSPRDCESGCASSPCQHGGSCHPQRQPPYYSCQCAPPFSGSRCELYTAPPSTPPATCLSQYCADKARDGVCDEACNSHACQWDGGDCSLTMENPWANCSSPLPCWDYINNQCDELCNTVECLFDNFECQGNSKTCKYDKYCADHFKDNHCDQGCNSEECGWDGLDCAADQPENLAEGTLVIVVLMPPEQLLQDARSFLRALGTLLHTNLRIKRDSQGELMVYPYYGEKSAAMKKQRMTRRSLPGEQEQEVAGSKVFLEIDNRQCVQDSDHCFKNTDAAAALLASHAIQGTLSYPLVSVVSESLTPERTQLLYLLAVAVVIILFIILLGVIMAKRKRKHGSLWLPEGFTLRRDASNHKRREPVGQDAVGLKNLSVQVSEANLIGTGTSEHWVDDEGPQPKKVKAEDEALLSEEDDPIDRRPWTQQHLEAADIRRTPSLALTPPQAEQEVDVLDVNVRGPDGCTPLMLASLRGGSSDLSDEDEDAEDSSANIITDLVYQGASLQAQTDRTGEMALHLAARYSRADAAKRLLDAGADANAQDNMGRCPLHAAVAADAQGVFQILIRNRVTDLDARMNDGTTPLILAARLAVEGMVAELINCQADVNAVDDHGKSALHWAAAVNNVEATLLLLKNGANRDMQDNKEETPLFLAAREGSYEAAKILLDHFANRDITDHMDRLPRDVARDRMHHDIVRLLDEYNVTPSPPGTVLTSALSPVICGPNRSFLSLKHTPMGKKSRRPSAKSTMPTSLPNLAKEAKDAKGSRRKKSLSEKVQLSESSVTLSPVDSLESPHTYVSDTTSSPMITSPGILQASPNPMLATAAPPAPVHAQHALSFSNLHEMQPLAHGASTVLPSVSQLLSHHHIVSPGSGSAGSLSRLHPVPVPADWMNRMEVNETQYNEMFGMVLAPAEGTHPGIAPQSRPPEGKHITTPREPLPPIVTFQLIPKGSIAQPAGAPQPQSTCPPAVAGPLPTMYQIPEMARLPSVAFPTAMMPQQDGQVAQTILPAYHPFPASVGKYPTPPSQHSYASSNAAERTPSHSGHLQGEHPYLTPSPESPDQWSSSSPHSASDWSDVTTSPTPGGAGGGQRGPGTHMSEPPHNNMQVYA
# Pro-neuregulin-1, membrane-bound isoform (Homo sapiens), sequence (Q02297 whole entry, looked up, the tested form may be a part, canonical isoform): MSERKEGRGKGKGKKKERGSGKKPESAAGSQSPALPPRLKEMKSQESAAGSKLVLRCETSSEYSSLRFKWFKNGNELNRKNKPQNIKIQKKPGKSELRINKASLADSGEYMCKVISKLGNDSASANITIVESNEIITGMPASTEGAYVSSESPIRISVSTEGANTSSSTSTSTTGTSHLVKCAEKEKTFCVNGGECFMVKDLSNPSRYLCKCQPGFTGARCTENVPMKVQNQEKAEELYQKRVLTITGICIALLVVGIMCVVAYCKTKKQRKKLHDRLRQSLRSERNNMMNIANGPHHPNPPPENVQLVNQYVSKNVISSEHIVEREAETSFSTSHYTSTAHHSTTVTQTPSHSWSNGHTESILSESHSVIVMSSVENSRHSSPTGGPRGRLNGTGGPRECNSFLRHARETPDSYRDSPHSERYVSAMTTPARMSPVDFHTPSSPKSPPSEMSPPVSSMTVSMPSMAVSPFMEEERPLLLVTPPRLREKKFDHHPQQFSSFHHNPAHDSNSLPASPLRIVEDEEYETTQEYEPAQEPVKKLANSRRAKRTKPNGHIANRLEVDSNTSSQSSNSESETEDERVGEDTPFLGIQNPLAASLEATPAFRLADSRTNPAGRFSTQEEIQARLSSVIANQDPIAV
Structure (SMILES),composite z-score [1],composite z-score [2],composite z-score [3],composite z-score [4],composite z-score [5],composite z-score [6],composite z-score [7],z-score [8],composite z-score [9],composite z-score [10]
CO[C@H]1O[C@H](CO)[C@@H](OC(=O)Nc2ccc3c(c2)OCO3)[C@H](OC(=O)Nc2ccccc2-c2ccccc2)[C@H]1OC(=O)Nc1ccccc1-c1ccccc1,0.22,0.873,0.007,1.26,1.44,0.96,1.18,0.124 (inactive),0.189,0.0749
COCCCN1C(=O)[C@@]2(c3ccc([N+](=O)[O-])cc3)CC(=O)N(CC34CC5CC(CC(C5)C3)C4)[C@@H]2c2ccc(CO)cc21,-0.145,-0.104,-0.0952,0.0256,-0.345,0.0024,1.05,-0.748 (inactive),-0.19,0.312
CCCCCCc1nc(-c2ccc(-c3ccc(Cl)c(Cl)c3)o2)cc2c1[Si](C(C)C)(C(C)C)OC2,0.0736,-0.207,-0.162,-0.632,-1.01,-0.14,0.262,1.25 (inactive),-0.634,-0.134
CC1CC/C=C\[C@H]2OC34C=CCN(Cc5ccccc5)C(=O)[C@H]3N(CCCCCCO)C(=O)[C@@H]4C2C(=O)O1 (stereo not given in full),0.261,0.96,-0.116,-0.994,-0.763,1.91,1.19,-0.1 (inactive),-0.696,-0.226
COC(=O)C1=CC(CCCO)=CC(c2cccs2)N(Cc2cc3c(cc2Br)OCO3)C=C1C(=O)OC (stereo not given),0.0066,0.951,0.0931,1.02,1.27,1.66,1.33,-2.18 (inactive),0.182,0.0972
C[N+](C)(C)CCCC[C@@H]1NC(=O)[C@H]2C[C@@H](C(=O)NCCCCCNC(=O)CS)[C@@H](c3cccc(OCCO)c3)N2C1=O,-0.121,0.348,-0.102,0.0107,-0.324,1.5,0.785,-0.474 (inactive),0.0685,0.0373
CN(C)CCCC[C@@H]1NC(=O)[C@@H]2C[C@H](C(=O)NCCCCCN)[C@H](c3cccc(OCCO)c3)N2C1=O,-0.439,1.75,-0.121,0.549,0.549,1.09,1.35,-1.02 (inactive),0.153,0.0722
COc1ccc([Si](C)(C)[C@H]2[C@H](CCO)O[C@@]3(C(=O)N(Cc4cccc(N5C(=O)c6ccccc6Oc6ccccc65)c4)c4ccccc43)[C@@H]2C)cc1,0.115,-0.672,-0.0645,0.462,0.139,0.962,1.02,-1.19 (inactive),-0.278,-0.132
CCCc1cc2c(n1CCc1ccc(Cl)cc1)C(C)C1CN(C(=O)c3ccccc3)C(C)(C(=O)OC)C21 (stereo not given),1.44,0.721,0.384,0.204,1.73,1.78,0.937,1.91 (inactive),1.1,2.27
C=C(CCCC)/C(=C/C[C@H](OC(=O)c1ccncc1)c1cccc(OCCO)c1)c1cnc2ccccc2c1,-0.279,0.824,0.0437,0.595,0.974,1.56,1.04,0.996 (inactive),0.346,-0.0491
CCCNC(=O)[C@@]1(c2ccc([N+](=O)[O-])cc2)CC(=O)N(C(C)C)[C@@H]1c1ccc(CO)cc1,0.829,-0.22,-0.111,-0.904,-1.73,0.0532,0.843,-0.558 (inactive),-1.14,-0.0618
CN(C)C(=O)[C@@]1(Cc2ccccc2CN=[N+]=[N-])COC(c2ccc(OCCCO)cc2)=N1,0.695,-0.445,-0.085,-0.0663,0.0696,1.63,1.1,-2.47 (inactive),0.681,-0.134
Cc1ccc(S[C@]2(C(=O)NCCCN(C)C)CC(=O)N(C3Cc4ccccc4C3)[C@@H]2c2ccc(CO)cc2I)cc1,0.533,-0.602,-0.0281,-0.25,0.0374,1.88,0.522,-0.967 (inactive),0.404,-0.0373
COC(=O)C1(Cc2ccccc2)C=C2C(=C(C)C(=O)C2C)CN1 (stereo not given),0.601,0.158,-0.0032,0.137,1.01,0.643,0.635,0.0369 (inactive),0.66,-0.199
O=C(NCc1ccc(F)cc1)[C@H]1C[C@H]2C(=O)N3CCC[C@H]3C(=O)N2[C@H]1c1ccc(O)cc1,0.883,-0.554,-0.195,-0.216,-0.428,0.192,0.49,-0.29 (inactive),-0.819,-0.0772
O=C1C[C@@](C(=O)NC2CC2)(c2ccc([N+](=O)[O-])cc2)[C@@H](c2ccc(CO)cc2)N1C1CCCCC1,-0.281,0.286,0.0626,0.907,0.804,1.81,1.3,-0.534 (inactive),0.832,0.164
